Consider 11 molecules from ChEMBL document CHEMBL3988442, “University of Dundee, Small-Polar-MMV Screening Library” (2021).

Common to all, as to set-up: scale not given: direction of the effect not stated beside the values
The target in test [1] is Protein translocase subunit SecA (Escherichia coli (strain K12)) (UniProt P10408). In words: Assay to Identify E. coli SecA ATPase Inhibitors. It is filed as functional. The conditions noted are these: 30 µM.
Test [2] has as its target T1, Ubiquitin-activating enzyme e1, putative (Leishmania donovani (strain BPK282A1)) (UniProt E9BSI1).
T1 sequence (whole entry): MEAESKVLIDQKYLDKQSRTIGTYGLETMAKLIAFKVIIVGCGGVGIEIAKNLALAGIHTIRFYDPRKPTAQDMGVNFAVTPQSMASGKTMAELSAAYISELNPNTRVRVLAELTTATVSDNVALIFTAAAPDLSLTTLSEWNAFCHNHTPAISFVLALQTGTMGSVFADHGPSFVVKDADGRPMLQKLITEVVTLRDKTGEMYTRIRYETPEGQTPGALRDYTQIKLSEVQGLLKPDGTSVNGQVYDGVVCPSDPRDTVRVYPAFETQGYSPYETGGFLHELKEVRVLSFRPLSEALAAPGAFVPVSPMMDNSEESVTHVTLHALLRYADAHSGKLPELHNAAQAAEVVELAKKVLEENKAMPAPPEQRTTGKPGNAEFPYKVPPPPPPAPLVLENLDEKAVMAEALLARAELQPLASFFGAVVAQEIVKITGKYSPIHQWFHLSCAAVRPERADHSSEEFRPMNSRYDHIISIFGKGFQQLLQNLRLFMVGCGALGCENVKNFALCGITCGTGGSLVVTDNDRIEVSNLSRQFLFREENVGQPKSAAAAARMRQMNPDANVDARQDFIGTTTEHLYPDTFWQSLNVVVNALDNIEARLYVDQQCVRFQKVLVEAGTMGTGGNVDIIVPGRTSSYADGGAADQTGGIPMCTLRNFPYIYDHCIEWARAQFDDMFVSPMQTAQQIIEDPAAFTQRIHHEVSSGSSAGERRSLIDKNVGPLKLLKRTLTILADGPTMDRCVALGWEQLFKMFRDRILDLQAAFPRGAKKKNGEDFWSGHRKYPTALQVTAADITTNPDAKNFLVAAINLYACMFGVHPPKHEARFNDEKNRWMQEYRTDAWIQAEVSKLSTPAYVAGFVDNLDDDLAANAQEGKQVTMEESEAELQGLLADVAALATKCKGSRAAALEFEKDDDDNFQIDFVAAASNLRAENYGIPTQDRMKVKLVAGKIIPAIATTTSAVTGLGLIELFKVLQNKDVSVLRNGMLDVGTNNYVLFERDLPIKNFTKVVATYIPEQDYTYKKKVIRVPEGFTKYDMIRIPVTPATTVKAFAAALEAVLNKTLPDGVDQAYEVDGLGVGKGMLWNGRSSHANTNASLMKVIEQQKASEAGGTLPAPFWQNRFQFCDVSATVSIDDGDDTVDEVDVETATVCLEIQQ
Description: Leishmania donovani Ubiquitin Activating Enzyme (LdE1). It is filed as functional. To be noted: 30 µM.

The target of test [3] is AMP-activated protein kinase, AMPK (Homo sapiens) (UniProt P54646+O43741+P54619+Q9UGJ0+Q9Y478+Q13131+Q9UGI9). In words: AMP-dependent Kinase enzyme assay. An in vitro enzyme assay that detects ADP turnover that is directly proportional to AMPK activity. This uses naive AMPK that is activated during the assay with MK-8722. The class given is functional. The conditions noted are these: 30 µM.

The target of test [4] is Sialic acid-binding Ig-like lectin 9 (Homo sapiens) (UniProt Q9Y336). Description: Hs-Siglec9 ALPHAscreen SOP 20170721. To be noted: 10 µM. Background: Alpha assays give light when donor and acceptor beads are brought close together.
The subject of another test is Trypanosoma cruzi. Description: Trypanosoma cruzi phosphomannomutase and mannose-1-phosphate guanylyltransferase assay. It is filed as functional. The conditions noted are these: 10 µM.
For test [5], the target named is T2, Arginase-2, mitochondrial (Homo sapiens) (UniProt P78540).
T2 sequence (whole entry): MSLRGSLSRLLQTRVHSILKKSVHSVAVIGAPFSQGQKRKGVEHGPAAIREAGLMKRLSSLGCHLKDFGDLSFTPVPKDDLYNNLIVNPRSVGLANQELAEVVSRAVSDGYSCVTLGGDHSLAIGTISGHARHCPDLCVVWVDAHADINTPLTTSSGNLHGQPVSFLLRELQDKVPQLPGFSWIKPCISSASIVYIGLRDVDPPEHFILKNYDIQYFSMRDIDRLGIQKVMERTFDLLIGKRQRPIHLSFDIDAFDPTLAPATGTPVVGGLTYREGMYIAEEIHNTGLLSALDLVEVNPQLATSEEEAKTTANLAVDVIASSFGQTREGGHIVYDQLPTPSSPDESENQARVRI
Description: in vitro enzyme assay to detect the production of urea directly proportional to the activity of Arginase II. Further: in the data most compounds retested in dose-response had high values. The class given is functional. The conditions noted are these: 33.3 µM.

The target of test [6] is T3, Proteasome subunit beta (Trypanosoma cruzi) (UniProt O96673).
T3 sequence (whole entry): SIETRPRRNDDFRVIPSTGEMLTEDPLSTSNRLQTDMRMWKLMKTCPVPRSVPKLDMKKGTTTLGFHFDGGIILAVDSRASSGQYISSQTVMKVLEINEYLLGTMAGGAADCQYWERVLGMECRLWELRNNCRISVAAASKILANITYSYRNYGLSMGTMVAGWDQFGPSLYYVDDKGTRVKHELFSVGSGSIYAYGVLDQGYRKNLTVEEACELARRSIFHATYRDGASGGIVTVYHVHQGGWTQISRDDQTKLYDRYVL
Description: Trypanosoma cruzi proteasome chymotrypsin-like activity (TcProtChymo) assay. Further: in the data most compounds retested in dose-response had high values. The class given is functional. To be noted: 9.37 µM.

The species named for another test is Homo sapiens. Description: To identify inhibition of the IFN signalling (Jak-Stat) pathway via expression of an eGFP reporter gene under the control of an IFN-stimulated response element (ISRE) containing MxA promoter. The class given is functional. The conditions noted are these: 30 µM. For orientation: In a reporter assay the amount or activity of a reporter protein is the signal.

In test [7] the target is T4, Tyrosyl-tRNA synthetase, putative (Trypanosoma cruzi (strain CL Brener)) (UniProt Q4DSP6).
T4 sequence (whole entry): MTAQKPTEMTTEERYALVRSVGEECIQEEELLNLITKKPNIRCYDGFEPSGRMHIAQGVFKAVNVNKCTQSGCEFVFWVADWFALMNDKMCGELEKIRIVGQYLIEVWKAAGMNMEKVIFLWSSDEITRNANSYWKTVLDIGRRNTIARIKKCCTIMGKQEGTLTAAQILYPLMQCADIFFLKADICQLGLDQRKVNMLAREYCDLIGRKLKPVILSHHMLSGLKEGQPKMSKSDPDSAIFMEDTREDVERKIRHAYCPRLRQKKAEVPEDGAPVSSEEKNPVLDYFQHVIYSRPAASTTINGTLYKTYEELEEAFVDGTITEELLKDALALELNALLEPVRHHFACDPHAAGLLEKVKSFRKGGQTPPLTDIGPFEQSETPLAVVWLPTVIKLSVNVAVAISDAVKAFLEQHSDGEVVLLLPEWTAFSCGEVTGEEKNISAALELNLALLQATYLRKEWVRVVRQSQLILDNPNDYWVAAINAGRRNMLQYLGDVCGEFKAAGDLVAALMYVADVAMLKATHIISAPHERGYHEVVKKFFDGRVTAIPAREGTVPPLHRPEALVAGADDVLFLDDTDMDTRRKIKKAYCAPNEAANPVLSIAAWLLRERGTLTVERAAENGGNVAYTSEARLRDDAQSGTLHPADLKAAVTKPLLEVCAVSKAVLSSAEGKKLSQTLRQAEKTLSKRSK
In words: Trypanosoma cruzi tyrosyl tRNA synthetase (TcYRS) _High Tyrosine SOP. Further: in the data most compounds retested in dose-response had high values. It is filed as functional. To be noted: 30 µM.

Test [8] concerns the target T4, Tyrosyl-tRNA synthetase, putative (Trypanosoma cruzi (strain CL Brener)). In words: Trypanosoma cruzi tyrosyl tRNA synthetase (TcYRS) SOP. It is filed as functional. To be noted: 30 µM.
In test [9] the target is Chromo domain-containing protein 1 (Saccharomyces cerevisiae (strain ATCC 204508 / S288c) (Baker's yeast)) (UniProt P32657). In words: ScCHD-1 Enzyme Inhibition Assay. Further: in the data most compounds retested in dose-response had high values. It is filed as functional. To be noted: 30 µM.

Each structure is given as a SMILES string. For some of these results: Potency and affinity values are given separately.

Sequence of Protein translocase subunit SecA (Escherichia coli (strain K12)) (P10408 whole entry): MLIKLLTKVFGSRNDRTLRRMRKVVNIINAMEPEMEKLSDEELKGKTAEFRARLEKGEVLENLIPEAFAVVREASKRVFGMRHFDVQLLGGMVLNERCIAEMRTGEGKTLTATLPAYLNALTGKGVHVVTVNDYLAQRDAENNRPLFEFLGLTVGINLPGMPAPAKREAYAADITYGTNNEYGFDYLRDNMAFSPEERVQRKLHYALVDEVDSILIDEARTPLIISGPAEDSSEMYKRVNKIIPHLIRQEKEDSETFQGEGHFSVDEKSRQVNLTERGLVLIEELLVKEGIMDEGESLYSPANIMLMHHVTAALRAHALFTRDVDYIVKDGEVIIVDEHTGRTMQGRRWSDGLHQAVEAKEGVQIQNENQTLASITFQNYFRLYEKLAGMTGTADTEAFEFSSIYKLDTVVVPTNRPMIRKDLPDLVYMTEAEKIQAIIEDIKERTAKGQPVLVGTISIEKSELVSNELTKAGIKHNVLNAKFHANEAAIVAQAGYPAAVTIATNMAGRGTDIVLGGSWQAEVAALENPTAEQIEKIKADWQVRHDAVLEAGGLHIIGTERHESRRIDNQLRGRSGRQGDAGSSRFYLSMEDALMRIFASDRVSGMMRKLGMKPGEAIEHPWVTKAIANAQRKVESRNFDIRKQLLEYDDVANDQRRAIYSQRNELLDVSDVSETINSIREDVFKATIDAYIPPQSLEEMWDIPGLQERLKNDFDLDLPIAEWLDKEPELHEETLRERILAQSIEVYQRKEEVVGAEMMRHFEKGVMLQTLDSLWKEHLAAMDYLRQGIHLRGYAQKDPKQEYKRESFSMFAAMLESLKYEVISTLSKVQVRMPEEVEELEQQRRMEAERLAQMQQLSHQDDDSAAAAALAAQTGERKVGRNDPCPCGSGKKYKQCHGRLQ
Sequence of Sialic acid-binding Ig-like lectin 9 (Homo sapiens) (Q9Y336 whole entry): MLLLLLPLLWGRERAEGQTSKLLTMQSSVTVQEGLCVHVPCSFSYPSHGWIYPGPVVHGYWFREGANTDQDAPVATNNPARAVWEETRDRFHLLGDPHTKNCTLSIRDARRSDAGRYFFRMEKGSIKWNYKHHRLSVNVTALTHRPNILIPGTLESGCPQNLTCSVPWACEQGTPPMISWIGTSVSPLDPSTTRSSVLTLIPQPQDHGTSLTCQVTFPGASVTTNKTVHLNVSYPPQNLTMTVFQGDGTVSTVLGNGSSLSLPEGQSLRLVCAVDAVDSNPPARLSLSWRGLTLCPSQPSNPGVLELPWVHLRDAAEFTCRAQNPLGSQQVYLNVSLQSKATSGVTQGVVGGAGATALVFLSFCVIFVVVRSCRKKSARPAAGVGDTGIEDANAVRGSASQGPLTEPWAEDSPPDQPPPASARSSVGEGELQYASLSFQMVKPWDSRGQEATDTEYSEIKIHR
Sequence of Chromo domain-containing protein 1 (Saccharomyces cerevisiae (strain ATCC 204508 / S288c) (Baker's yeast)) (P32657 whole entry, the tested form may be a part): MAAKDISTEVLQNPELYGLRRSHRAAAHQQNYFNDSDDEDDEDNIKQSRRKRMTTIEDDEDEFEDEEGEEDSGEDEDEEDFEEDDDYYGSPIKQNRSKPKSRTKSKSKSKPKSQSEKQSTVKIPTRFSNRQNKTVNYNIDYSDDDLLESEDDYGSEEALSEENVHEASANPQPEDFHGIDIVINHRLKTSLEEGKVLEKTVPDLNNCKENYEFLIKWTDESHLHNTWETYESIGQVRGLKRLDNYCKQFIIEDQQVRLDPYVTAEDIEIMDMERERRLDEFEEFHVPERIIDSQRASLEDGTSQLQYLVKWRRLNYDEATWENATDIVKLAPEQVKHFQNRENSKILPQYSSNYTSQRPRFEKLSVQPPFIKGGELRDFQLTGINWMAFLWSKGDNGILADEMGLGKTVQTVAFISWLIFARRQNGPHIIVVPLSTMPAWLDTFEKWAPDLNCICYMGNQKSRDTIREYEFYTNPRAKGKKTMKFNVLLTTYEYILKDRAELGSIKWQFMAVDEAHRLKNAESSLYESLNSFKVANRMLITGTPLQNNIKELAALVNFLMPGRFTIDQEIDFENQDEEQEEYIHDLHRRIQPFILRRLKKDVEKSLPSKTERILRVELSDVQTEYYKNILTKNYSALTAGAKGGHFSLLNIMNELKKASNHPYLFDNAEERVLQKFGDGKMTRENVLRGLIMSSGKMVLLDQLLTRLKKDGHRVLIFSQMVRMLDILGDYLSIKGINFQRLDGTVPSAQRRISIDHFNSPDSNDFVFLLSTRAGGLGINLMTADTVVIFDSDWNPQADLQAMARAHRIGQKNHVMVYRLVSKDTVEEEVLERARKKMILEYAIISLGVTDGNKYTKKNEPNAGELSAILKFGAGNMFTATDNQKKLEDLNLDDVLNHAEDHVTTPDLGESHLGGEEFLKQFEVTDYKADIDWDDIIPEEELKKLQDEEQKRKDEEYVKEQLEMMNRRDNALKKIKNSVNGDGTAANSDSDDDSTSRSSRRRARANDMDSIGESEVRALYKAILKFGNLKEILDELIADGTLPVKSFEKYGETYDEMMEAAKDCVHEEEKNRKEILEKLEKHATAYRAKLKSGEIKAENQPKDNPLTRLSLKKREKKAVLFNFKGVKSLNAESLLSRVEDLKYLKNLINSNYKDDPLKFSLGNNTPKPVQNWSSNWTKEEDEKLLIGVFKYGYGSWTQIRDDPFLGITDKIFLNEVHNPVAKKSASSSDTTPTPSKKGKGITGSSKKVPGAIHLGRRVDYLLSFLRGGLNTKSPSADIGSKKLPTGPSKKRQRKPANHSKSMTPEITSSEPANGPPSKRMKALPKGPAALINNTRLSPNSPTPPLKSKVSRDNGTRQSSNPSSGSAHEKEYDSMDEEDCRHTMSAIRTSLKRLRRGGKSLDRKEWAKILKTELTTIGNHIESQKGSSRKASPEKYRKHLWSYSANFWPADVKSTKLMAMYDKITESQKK

In the case of `CCc1ccc(CNC(=O)N2CCN(Cc3cc(C)no3)CC2)s1`, the Percent Effect in test [1] is -3.56%; in test [2], 15.8%; in [3] it was 7.06%; in [4], -6.42%; with Trypanosoma cruzi it was -9.24%; in test [5], -1.08%. In addition, the Percent Effect in test [6] is 17.2%; in the test listed under Homo sapiens it was 13.6%; in test [7] it was 2.46%; in test [8], 6.17%; in test [9], -7.04%.
`COCC1CN(C(=O)c2cccn2C)Cc2ncnn2C1` (stereo unspecified): the Percent Effect is -5.41% in test [1]; 5.2% in [2]; 0.668% in test [3]; 11.3% in [4]; 9.34% with Trypanosoma cruzi; 4.14% in test [5]. Besides, the Percent Effect in [6] is 8.32%; in the test listed under Homo sapiens, 9.25%; in [7], -2.15%; in [8], 11.1%; in test [9] it was 3.71%.
Take `Cn1cc2c(n1)C(COCC1CC1)CN(Cc1ccccn1)C2` (stereo unspecified): the Percent Effect in [1] was -6.24%; in [2], -2.7%; in test [3], 0.433%; in test [4], -2.97%; in the test with Trypanosoma cruzi, 4.2%; in test [5], -0.319%. Further, the Percent Effect in test [6] was determined as 9.22%; in the test filed under Homo sapiens it was 9.46%; in [7], 6.49%; in test [8], 10.3%; in [9], 4.91%.
As for `CCn1ccnc1CN1CCN(CCC(=O)NC(C)(C)C)CC1C` (stereo unspecified), the Percent Effect is -2.88% in test [1]; 8.11% in [2]; -0.327% in test [3]; 5.56% in [4]; 3.71% in the test with Trypanosoma cruzi; 10% in test [5]. The Percent Effect in test [6] was 5.16%; in the test filed under Homo sapiens, 5.99%; in [7], 10.9%; in [8] it was 15.8%; in test [9] it was -3.56%.
For `CC(=O)Nc1nc(CN2CCCC2c2cnn(C)c2)cs1` (stereo unspecified), the Percent Effect was -7.62% in test [1]; 20.2% in test [2]; -9.48% in test [3]; 17.6% in test [4]; 9.54% in the test on Trypanosoma cruzi; -6.46% in test [5]. In addition, the Percent Effect in test [6] is 6.31%; in the test listed under Homo sapiens, -5.41%; in test [7], 7.39%; in [8], 21.5%; in [9], -5.9%.
For `Cc1nn2c(N3CCC(O)CC3)cc(-c3ccccc3)nc2c1C`, the Percent Effect in test [1] is -3.77%; in test [2], 5.48%; in test [3], -0.844%; in test [4], 1.98%; in the test on Trypanosoma cruzi, -3.57%; in test [5], -3.99%. Further, the Percent Effect is 11% in test [6]; 16% in the test listed under Homo sapiens; 5.21% in test [7]; 13.6% in [8]; -5.15% in test [9].
With `O=S(=O)(C1CC1)N1CCO[C@H]2[C@H](OCCN3CCCC3)CC[C@@H]21`, the Percent Effect in test [1] is 0.18%; in test [2], 18.7%; in test [3], -5.59%; in test [4], -6.26%; in the test on Trypanosoma cruzi, 5.6%; in test [5], -62.2%. In addition, the Percent Effect in test [6] was 9.74%; in the test filed under Homo sapiens it was 17.6%; in test [7], 5.21%; in [8], 20%; in test [9], -11.8%.
As for `c1cnnc(N2CCCC2CNCc2nc3ccccc3o2)c1` (stereo unspecified), the Percent Effect in [1] was -0.208%; in [2], 2.74%; in test [3], -3.71%; in [4], 10.3%; with Trypanosoma cruzi, 0%; in [5] it was -3.19%. The Percent Effect in test [6] was 21%; in the test filed under Homo sapiens, -2.37%; in [7] it was 15.6%; in [8], 25.9%; in test [9], -2.93%.
Consider `CN(Cc1cccc(O)c1)CC1CCCN(CCc2ccc(Cl)cc2)C1` (stereo unspecified), for which the Percent Effect in test [1] is -6.32%; in test [2], -13.5%; in [3] it was 1.05%; in test [4] it was 9.76%; in the test on Trypanosoma cruzi, 2.64%; in test [5], 4.22%. For the same molecule, the Percent Effect in test [6] was -2.32%; in the test filed under Homo sapiens, 27.2%; in test [7] it was 4.3%; in [8], 11.1%; in test [9], -0.68%.
`O=C(c1cn(-c2cc(N3CCOCC3)ncn2)cn1)N1CCSCC1`: the Percent Effect in [1] was -3.27%; in test [2], 8.22%; in test [3] it was -3.63%; in test [4], 4.82%; in the test on Trypanosoma cruzi, 1.18%; in test [5], 4.09%. Further, the Percent Effect in test [6] is 25%; in the test filed under Homo sapiens it was 8.07%; in test [7], 9.68%; in test [8], 15%; in [9] it was -5.28%.
For `O=C(NCCN1CCNCC1)c1c(O)c2ccccc2[nH]c1=O`, the Percent Effect is 1.56% in test [1]; 12% in [2]; 11% in test [3]; -7.32% in test [4]; -9.23% in the test on Trypanosoma cruzi; -14.3% in test [5]. Also, the Percent Effect was 20.1% in test [6]; 26.5% in the test filed under Homo sapiens; 0% in test [7]; 5.13% in [8]; -9.61% in test [9].
